Sampled rows, rich in hits. Any-hit rate of the full collection: about 10%.
3T3 cytotox – kills NIH 3T3 cells; NIH 3T3 viability, CellTiter-Glo ATP luminescence, 48-72 h; Potency, µM (series often up to 96.7 µM), for the others: top-dose activity change, negative = cytotoxicity, actives largely listed as inhibitors; 4.3% of 94,000 active; also: nearly all actives have a fitted effect of over 55% in size
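First NIH 3T3 cells are plated at 400 cells/well; next compound is pinned in; then plates incubate 48 or 72 hr at 37 °C; finally CellTiter-Glo is added and luminescence read after 10 min.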
HEK cytotox – HEK 293 cell cytotoxicity; Potency, µM (highest dose often 115 µM), inactives show at the highest dose activity change, negative = cytotoxicity, actives largely listed as inhibitors; 6.6% of 94,000 active; HEK 293 viability, ATP luminescence (CellTiter-Glo), 48-72 h; also: nearly all actives have a fitted effect of over 60% in size
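Cytotoxicity was scored by loss of ATP-coupled luminescence (CellTiter-Glo) in HEK 293 cells. Compound treatment ran 48 or 72 hr at 37 degree Celsius, 5% CO2, 95% humidity.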
NPR1 antag – blocks ANP-stimulated signaling of human Npr1 receptor | HEK293 hNpr1 GloSensor cGMP, ANP-stimulated luminescence | 1.6% of 76,000 active | Potency, µM (highest dose often 46.3 µM), for inactives: top-dose activity change, negative = inhibition, most hits filed as inhibitors | P16066 | AID 1347048; calls by dose curve; also: nearly all actives have a fitted effect of over 60% in size
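HEK293 cells stably expressing human Npr1 and cGMP GloSensor pGS-40F, loaded 2 h with 2% GloSensor reagent, given compound 30 min at room temperature. Luminescence read before and 20 min after 0.1 nM hNppA.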
GPT2 inhibitor – inhibitors of human GPT2 alanine aminotransferase. Q8TD30. 0.25% of 100,000 active. Recombinant GPT2, coupled pyruvate oxidase/HRP Amplex Red fluorescence. Potency, µM (top dose mostly 57.7 µM), for the others: at the highest dose activity change, negative = inhibition, hits mostly inhibitors; also: nearly all actives have a fitted effect of over 60% in size
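GPT2 10ng/uL, a-KG 250uM, L-Ala 2mM, HEPES pH7.5 + 0.0001% Tween; 30 min RT. Then Amplex mix (PO/HRP/ThPP), 30 min RT dark, fluorescence. AOA 50uM used as positive control.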
Luciferase inh – inhibitors of firefly (Photinus pyralis) luciferase; P08659; purified P. pyralis luciferase, luminescence, biochemical; Potency, µM (titrated, usually from 115 µM), hits mostly inhibitors; 2.5% of 76,000 active; also: nearly all actives have a fitted effect of over 65% in size
Target sequence (P08659 whole entry, looked up): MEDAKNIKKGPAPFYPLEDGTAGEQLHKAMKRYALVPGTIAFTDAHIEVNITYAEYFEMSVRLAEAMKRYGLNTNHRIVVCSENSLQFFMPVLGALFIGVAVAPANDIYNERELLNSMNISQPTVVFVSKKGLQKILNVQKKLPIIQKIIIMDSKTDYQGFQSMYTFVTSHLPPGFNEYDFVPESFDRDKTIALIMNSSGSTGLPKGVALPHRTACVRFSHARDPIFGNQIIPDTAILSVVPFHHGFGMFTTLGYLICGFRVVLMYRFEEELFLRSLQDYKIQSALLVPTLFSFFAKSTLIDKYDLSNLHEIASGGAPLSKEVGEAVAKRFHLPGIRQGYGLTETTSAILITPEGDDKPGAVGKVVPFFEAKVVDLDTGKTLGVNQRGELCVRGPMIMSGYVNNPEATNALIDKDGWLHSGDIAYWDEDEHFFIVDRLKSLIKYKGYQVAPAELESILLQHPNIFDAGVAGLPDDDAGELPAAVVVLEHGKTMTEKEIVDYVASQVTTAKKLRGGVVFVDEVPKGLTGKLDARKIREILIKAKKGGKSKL
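Cell-free enzyme assay, 10nM P. pyralis luciferase, luciferin and ATP each at 10uM. Inhibition profiled over a 6-point titration, read as luminescence.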
Numbers without * were called inactive; i = inactive; u = inconclusive; x = no result given; ! = not active in a repeat; [ ] = dose if it differs, or a comment. Unless noted, calls follow the shape of the dose curve; as a rule, active = well fitted curve in the direction sought with a large enough effect; inconclusive = small, poorly fitted or top-dose-only effect, or another doubt; inactive = no such curve, though single readings can be large; an effect the other way counts as inactive or inconclusive. % is scaled to controls: 0 for no effect and ±100 for the full control effect; potency is read from the fitted curve at half-maximal effect.

SMILES	3T3 cytotox	HEK cytotox	NPR1 antag	GPT2 inhibitor	Luciferase inh
Cc1cccc(S(=O)(=O)N2CCc3c(C(=O)NCCN4CCCCC4)cccc32)c1	u	u	-2.8%	u	i
CC(C)N1C[C@H](O)C[C@H]1c1nc(-c2ccc(F)cc2)no1	2.7%[230 µM]	u	1.3%[70.6 µM]	-6.9%[88.5 µM]	u
COc1cccc(-c2ccc(C(=O)N3CCC(NC(=O)Cc4cccc(Cl)c4)CC3)cc2)c1	u	25.1µM*	x	-7.5%	x
O=C(NC1CCCN(c2cc(-c3ccccc3)[nH]n2)C1)c1ccc(F)cc1Cl (stereo unspecified)	u	u	-19.3%	u	u
Clc1ccc(-c2nnc3n2CCN(Cc2ccccc2)C3)cc1	-19.3%	u	x	i	x
CCC(=O)N1CCc2sc(C(=O)NC3CCN(Cc4ccccc4)CC3)cc2C1	-24.3%	u	-20.4%	-0.8%	i
CC(C)C(=O)N[C@H]1C[C@@H](Cc2cc(CN3CCOCC3)on2)C1(C)C	-11.2%[174 µM]	-11.5%[172 µM]	3.9%[70.6 µM]	-14.4%[88.5 µM]	i
O=C(NCCn1cccc1-c1nc(-c2ccccc2)no1)c1ccc(F)c(Cl)c1	u	44.7µM*	-13.7%	0.5%	i
Cc1nn2c(c1-c1ccccc1C(C)C)N([S+](=O)([O-])c1ccc(C(C)C)cc1)CCC2	22.4µM*	39.8µM*	u	-16.0%[88.5 µM]	i
COc1ccc(OCC2(C)COc3ccc(C(=O)N(C)C)cc3N2)cc1 (stereo unspecified)	-30.2%[138 µM]	u	u	-16.7%[88.5 µM]	i
COc1ccccc1CCC(=O)N1CCCN(c2cc(-c3ccc(Cl)cc3)[nH]n2)CC1	35.5µM*	u	-26.3%	u	i
CCc1nc2c(c(-c3ccc(Cl)cc3)n1)CCN(Cc1ccc(C#N)cc1)CC2	u	39.8µM*	7.0%	-10.4%	i
CN(C)CCNc1cc2c(cn1)NCCN(Cc1ccccc1)C2	u	u	-1.3%[70.6 µM]	u	i
Cc1ccccc1Cc1c(C)nc2c(C(=O)N3CCC(Cc4nncn4CC4CC4)CC3)cnn2c1C	-28.2%	-30.6%	2.1%	1.7%	i
CCc1nc2c(c(-c3ccc(Cl)cc3)n1)CCN(C(=O)c1ccc(C)cc1)CC2	u	u	0.0%	u	i
Cn1cccc1C(=O)N1CCC(c2nc(-c3cccn3C)no2)CC1	u	u	x	-6.1%	x
COc1cccc(Nc2ncc3c(n2)C(C)(C(=O)NC2CCN(C)CC2)CC3)c1 (stereo unspecified)	u	89.1µM*	-0.8%[70.6 µM]	-20.2%[88.5 µM]	i
CN(C)c1cccc(-c2c3c(=O)n(-c4ccccc4Cl)[nH]c3cc(=O)n2C)c1	x	x	x	15.3µM*!	x
COC(=O)c1ccc2nc(CO[C@H]3CN(Cc4ccc(C(F)(F)F)cc4)C[C@H]3F)[nH]c2c1	u	50.1µM*	u	-11.4%	i
COc1cccc(CN2Cc3nc(-c4ccc(F)cc4)ccc3OCC2=O)c1	79.4µM*	u	-22.3%[70.6 µM]	-2.4%[88.5 µM]	i
c1ccc2sc(N3CCCN(Cc4cc5n(n4)CCNC5)CC3)nc2c1	u	35.5µM*	2.8%	4.7%	u
COc1ccc(-c2cc(N3CCN(C(=O)c4cccc(Br)c4)CC3)n[nH]2)cc1	u	u	u	1.2%	i
O=C1[C@@H]2C[C@@H](CN2Cc2ccc(Cl)cc2)Oc2ccccc2N1CC1CC1	89.1µM*	89.1µM*	-29.7%[70.6 µM]	-11.1%[88.5 µM]	i
c1cc(CN2CCNc3cc(-c4ccsc4)ncc3C2)ccn1	-12.0%[138 µM]	u	3.5%[70.6 µM]	-9.2%[88.5 µM]	u
O=C1c2cnc(-c3cncnc3)nc2OCCN1c1cccc(C(F)(F)F)c1	39.8µM*	-15.2%[172 µM]	-0.5%[70.6 µM]	i	i
SMILES	3T3 cytotox	HEK cytotox	NPR1 antag	GPT2 inhibitor	Luciferase inh
O=C(c1ccc(C(F)(F)F)cc1)N1CCCC(C(=O)N2CCCC(c3nc4ccncc4[nH]3)C2)C1 (stereo unspecified)	u	u	x	i	x
Cn1cc(CN2C[C@H](C(=O)Nc3ccc(F)cc3)C[C@H]2c2cccc(C(F)(F)F)c2)cn1	u	u	-9.7%	-0.1%	i
Oc1cc(O)c2c(c1)O[C@H](c1ccc(O)c(O)c1)[C@H](O)C2	x	x	x	28.2µM*	x
OCC1CN(C2CCC2)CC12CCN(Cc1ccsc1)CC2 (stereo unspecified)	u	89.1µM*	1.8%	u	i
O=C(C1CCCN(Cc2cccc(-c3ccsc3)c2)C1)N1CCN(c2ncccn2)CC1 (stereo unspecified)	u	31.6µM*	x	x	x
C=CCn1cc2c3c(cccc31)[C@H](CC(C)C)N[C@H](C(=O)NCc1ccc(F)cc1)C2	u	u	-19.4%[70.6 µM]	u	i
COc1cc(-c2ccnc(-c3nnc(C)n3C3CCCCC3)c2)ccn1	-28.6%[138 µM]	u	-1.9%[70.6 µM]	-5.1%[88.5 µM]	i
CN(C)C(=O)N1CCN(c2ccc3nnc(C4CC4)n3n2)CC1	-10.0%[138 µM]	i	x	x	x
CC(C)CCNC(=O)C12CCCC=C1N(c1ccccc1)C(=O)CC2 (stereo unspecified)	-7.3%	-11.6%	x	1.7%	x
Cc1ccc(-c2cnc([C@@H]3COCCN3Cc3cn(C)c4ccccc34)[nH]2)cc1	u	56.2µM*	u	-12.2%[88.5 µM]	i
COc1ccc(CC(=O)N2CCCC(c3nn(-c4ccccn4)c(=O)[nH]3)C2)cc1 (stereo unspecified)	-8.1%	-2.7%	x	2.7%	x
O=C(Nc1cccc(C(F)(F)F)c1)N[C@H]1CO[C@H]2[C@@H]1OC[C@@H]2n1cc(CC2CCCCC2)nn1	u	39.8µM*	u	3.9%	i
COc1ccc(Nc2ccnc(N3CCCC(C(=O)NC4CCCC4)C3)n2)cc1 (stereo unspecified)	39.8µM*	u	x	i	x
O=C(NCCN1CCOCC1)c1c[nH]c2ncccc12	-9.4%[138 µM]	-3.0%[172 µM]	12.3%[70.6 µM]	-4.3%[88.5 µM]	i
CC(C)(CC1Cc2ccccc2C1)NC(=O)C1CC2(CCNCC2)CN1 (stereo unspecified)	31.6µM*	25.1µM*	-0.3%	-28.9%	i
Cn1c(CCNC(=O)CCc2ccc3c(c2)CN(C(=O)C2CC2)CCO3)nc2ccccc21	u	-4.7%	5.1%	i	i
Cc1ccccc1CN1Cc2nc(-c3cnn(C)c3)ccc2OCC1=O	31.6µM*	100µM*	4.5%[70.6 µM]	1.4%[88.5 µM]	i
O=C1Nc2ccccc2CN(Cc2ccc(Cl)cc2)C12CCNCC2	14.1µM*	20µM*	-15.7%	u	i
Cc1noc(C)c1-c1cc2c(cc(C)n2CCN(C)C)c(-c2cccnc2)n1	u	70.8µM*	-12.8%[70.6 µM]	-3.6%[88.5 µM]	i
Cc1ccc(Nc2ccnc(N3CCC(C(=O)NC4CCCC4)CC3)n2)cc1	35.5µM*	44.7µM*	x	i	x
CC(C)C[C@@H]1N[C@H](C(=O)NCc2ccco2)Cc2c[nH]c3cccc1c23	100µM*	35.5µM*	4.2%[70.6 µM]	-16.8%[88.5 µM]	i

Bioassay records from PubChem.
